In PubChem BioAssay (NCI):
Compounds without any hit were thinned out: in the full panel of roughly 83,000, 20% have a hit.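 Plates (96-well) were seeded with cells, treated with compound at one concentration, and incubated for 48 hours before percent growth was determined.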 Values without a mark were called inactive. Active and inactive are the calls of the source. How the source made its calls: active means growth percent below 10; inactive means the rest.

Legend:
Experiment in all cases: NCI-60 one-dose screen, 48 h (100 = growth as untreated, 0 = no growth, -100 = all killed)
[1] = system: DU-145 prostate; details: 10 µM unless noted
[2] = system: K-562 leukemia; details: 10 µM unless noted
[3] = system: MALME-3M melanoma; details: 10 µM unless noted
[4] = system: MDA-MB-231 breast; details: 10 µM unless noted
[5] = system: SF-268 CNS; details: 10 µM unless noted
[6] = system: SF-295 CNS; details: 10 µM unless noted
[7] = system: SF-539 CNS; details: 10 µM unless noted
[8] = system: M14 melanoma; details: 10 µM unless noted
[9] = system: HCT-15 colon; details: 10 µM unless noted
[10] = system: HT29 colon; details: 10 µM unless noted
[11] = system: SNB-19 CNS; details: 10 µM unless noted
[12] = system: U251 CNS; details: 10 µM unless noted
[13] = system: PC-3 prostate; details: 10 µM unless noted
[14] = system: SK-MEL-5 melanoma; details: 10 µM unless noted
[15] = system: UACC-62 melanoma; details: 10 µM unless noted
[16] = system: LOX IMVI melanoma; details: 10 µM unless noted
[17] = system: SK-MEL-28 melanoma; details: 10 µM unless noted
[18] = system: SNB-75 CNS; details: 10 µM unless noted
[19] = system: RXF 393 renal; details: 10 µM unless noted
[20] = system: UACC-257 melanoma; details: 10 µM

Row | Structure (SMILES) | growth [1] | growth [2] | growth [3] | growth [4] | growth [5] | growth [6] | growth [7] | growth [8] | growth [9] | growth [10] | growth [11] | growth [12] | growth [13] | growth [14] | growth [15] | growth [16] | growth [17] | growth [18] | growth [19] | growth [20]
1 | Nc1nc(Cl)c2c(ncn2Cc2ccc(CCl)cc2)n1 | 86.5% | 117% | 94.6% | 88.2% | 91.1% | 52.8% | 82.5% | 97.2% | 84.9% | 91% | 93.2% | 81.4% | 77.6% | 70.3% | 78.4% | 69.7% | 101% | – | – | –
2 | CC(C)(C)OC(=O)N1C/C(=C\c2cccs2)C(=O)/C(=C/c2cccs2)C1 | 107% | 75.8% | 95.8% | 101% | 91.8% | 98.9% | 99% | 98.3% | 85.1% | 86.4% | 94.5% | 83.7% | 74.7% | 87.9% | 66.7% | 90.9% | 106% | 78.9% | – | –
3 | CC(=O)Nc1ccc(S(=O)(=O)N2C(=O)CCC2C(=O)Nc2ccccc2)cc1 (stereo unspecified) | 50.2% | 11.8% | – | 25.6% | 61.9% | 1.91% (active) | -22% (active) | 10.3% | 45.8% | 34% | 45% | 29.4% | 26.7% | 20.2% | 11% | 29.9% | 48.6% | 28.9% | 57.7% | 33.7%
4 | NC(C(=O)O)C(O)c1ccc(OCc2ccccc2)c(OCc2ccccc2)c1 (stereo unspecified) | 107% | 95.6% | 114% | – | 97.4% | 97.8% | 97.2% | 97.4% | 97.6% | 97.3% | 97.1% | 91% | 89.1% | 103% | 97.8% | 99.1% | 110% | 77.6% | 100% | –
5 | O=[N+]([O-])c1cc(S(=O)(=O)OCC2CO2)ccc1Cl (stereo unspecified) | 101% | – | 98.1% | 132% | 94.3% | 101% | 106% | 95.1% | 93.4% | 49.7% | 110% | 98.9% | 83.7% | 102% | 111% | 39.1% | 90.1% | 89.9% | 103% | 100%
6 | COc1cc(/C=C2\CCCC3=C2N=C2SC(C)=NN2C3c2cc(OC)c(OC)c(OC)c2)cc(OC)c1OC (stereo unspecified) | 4.69% (active) | 6.05% (active) | – | -39.6% (active) | 9.86% (active) | 5.96% (active) | -21.6% (active) | 10.6% | -20.6% (active) | 13.9% | 32.3% | 20.9% | 57.7% | 45.2% | -31.2% (active) | -67.6% (active) | 26.3% | – | 24.2% | 49.3%
7 | O=C(CC(O)c1ccncc1)c1ccccc1 (stereo unspecified) | 3.98% (active) | 57.9% | 91.9% | – | 74.9% | 51.8% | 8.03% (active) | 90.8% | 36.4% | 32.7% | 68.2% | 73.4% | – | 88.3% | 89.3% | -38% (active) | 105% | -5.32% (active) | -69.4% (active) | 83.1%
8 | COC(=O)[C@H]1[C@H](OC)[C@@H](OC(=O)/C=C/c2ccncc2)CC2CN3CCc4c([nH]c5cc(OC)ccc45)[C@@H]3C[C@@H]21 (stereo partly specified) | 80% | 57.3% | – | 62.2% | 80.3% | 90.4% | 91% | 78.4% | 75.5% | 68.9% | 84.1% | 67.1% | 56% | 89.6% | 43.8% | 50.4% | 94.5% | 48.6% | 72.7% | 62.3%
9 | Cn1c(C(N)=O)cc2c1-c1nc(NC3CCCCC3)ncc1CCC2 | 103% | 101% | – | 78.4% | 84.8% | 91.3% | 80.6% | 109% | 90.5% | 91.4% | 81.9% | 83.8% | 94.8% | 95% | 103% | 89.6% | 97.4% | 104% | 59.5% | 106%
10 | CCOC(=O)c1ccccc1NC(c1ccccc1)c1ccc2cccnc2c1O (stereo unspecified) | 36.9% | 30.2% | 54.4% | – | 28.6% | 25.4% | 11.8% | 15.7% | 23% | 39.4% | 30.9% | 17.7% | – | 4.23% (active) | 12.8% | 11.9% | 38.3% | 52.7% | 25% | 22.1%
11 | Nc1nc(-c2ccccc2)cs1 | 104% | 114% | – | 104% | 96.4% | 104% | 99.1% | 97.2% | 106% | 100% | 105% | – | 98.1% | 102% | 107% | 97.9% | 109% | 84.3% | 120% | 98.5%
12 | NC(=S)NN=C1CCCCC1 | 95.1% | 40.1% | 91.6% | – | 93.5% | 92.8% | 99.7% | 81.2% | 77.7% | 47.5% | 106% | 76.4% | 82.7% | 99.2% | 90% | 77.9% | 98.3% | – | 109% | 73.3%
13 | COc1cc(CNC(=O)CSc2nc3ccccc3c(=O)n2Cc2cc(OC)c(OC)c(OC)c2)cc(OC)c1OC | 108% | – | 97.5% | 94.4% | 97.5% | 105% | 96.3% | 97.2% | 97.4% | 108% | 92.5% | 98% | 97.4% | 93.7% | 86.8% | – | 102% | 89.2% | 97.4% | 94.2%
14 | COc1ccc(C2=NN(c3ccc(S(N)(=O)=O)cc3)C(c3cn(-c4ccccc4)nc3-c3ccc(Cl)cc3)C2)cc1 (stereo unspecified) | 95.2% | 66.9% | – | 93.5% | 85.6% | 93.1% | 102% | 83.9% | 80.8% | 82.6% | 92.5% | 84.1% | 66.7% | 99.9% | 88.5% | 87.3% | 103% | – | 97.3% | 95.4%
15 | COc1ccc(/C=C/C(=O)c2ccc(B(O)O)cc2)cc1O | 75.6% | 24.6% | – | 90.8% | 81.6% | 98.5% | 71.3% | 74.1% | 31.2% | 64.6% | 89.2% | 80.7% | 74.1% | 93% | 76.9% | 57.7% | 90.3% | 72.6% | 81.4% | 94.3%
16 | O=S(=O)(NCCNc1nccc(-c2c(-c3ccccc3)nc3sccn23)n1)c1ccc(O)cc1 | 46% | 35.9% | – | 50% | 46.5% | 47.3% | 59.2% | 35.7% | 47.9% | 21.4% | 56.5% | 41.5% | 57.9% | 7.89% (active) | 52.4% | 31.4% | 47.6% | 28.7% | 45.9% | 82.4%
17 | CCCCC(N)(C(=O)O)C1CCCC1 (stereo unspecified) | 122% | – | 127% | 105% | 107% | 98.8% | 96.7% | 107% | 96.2% | 100% | 99.9% | 91% | 92.2% | 105% | 97.4% | – | 94.8% | 93.5% | 106% | 87.2%
